Active and inactive are the calls of the source.
How the values were obtained:
[1] = test system: Plasmodium falciparum Sir2 (PF13_0152, Sir2A); experiment: Plasmodium falciparum Sir2A binding compounds – biochemical, small-molecule microarray, 635 nm fluorescence, primary screen (AID 1098); settings: fluorescence 635 nm, higher = more signal;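 further: score merges spot fluorescence intensity with its signal-to-noise ratio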
[2] = probe aDKK1 binding to arrayed compounds – biochemical, biotinylated probe, 635/667 nm fluorescence, primary screen (AID 1099); settings: small-molecule microarray, higher = more signal;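 further: score merges 667nm spot fluorescence with signal to noise across triplicate slides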
[3] = probe aCHRDL2 binding to arrayed compounds – biochemical, biotinylated probe, 635/667 nm fluorescence, primary screen (AID 1100); settings: small-molecule microarray, higher = more signal
[4] = change in splice reporter luminescence, either direction, cell-based, HEK293, spliceosome inhibition project, primary screen (AID 1101); settings: HEK293 splicing luciferase reporter, 24 h, higher = more signal, called active from +8 up or from −8 down;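 further: HEK293 cells carrying a splicing-competent luciferase reporter gene; test concentration not given here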
[5] = molecular target: Fibroblast growth factor 10 (Homo sapiens) (UniProt O15520); experiment: compounds binding fibroblast growth factor 10 – biochemical, small-molecule microarray, 635 nm fluorescence, primary screen (AID 1102); settings: FGF10 binding, fluorescence 635 nm, higher = more signal
[6] = test system: glycogen synthase kinase-3 (GSK3A per assay name; protocol says GSK3B); experiment: compounds binding glycogen synthase kinase-3 – biochemical, small-molecule microarray, 635 nm fluorescence, GSK3A, primary screen (AID 1103); settings: fluorescence 635 nm, higher = more signal; further: the record names both GSK3A and GSK3B
[7] = molecular target: Epidermal growth factor receptor (Homo sapiens) (UniProt P00533); experiment: compounds binding epidermal growth factor receptor – biochemical, small-molecule microarray, 635 nm fluorescence, primary screen (AID 1104); settings: EGFR binding, higher = more signal;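 further: score merges 667 nm emission intensity with spot signal to noise over triplicate slides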
[8] = molecular target: Follistatin-related protein 3 (Homo sapiens) (UniProt O95633); experiment: compounds binding follistatin-related protein 3 – biochemical, small-molecule microarray, 635 nm fluorescence, primary screen (AID 1105); settings: FSTL3 binding, higher = more signal;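 further: score merges emission near 667 nm and signal to noise per printed spot across three slides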
[9] = molecular target: Dickkopf-related protein 1 (Homo sapiens) (UniProt O94907); experiment: small molecules binding DKK1 protein – biochemical, small-molecule microarray, 635 nm fluorescence scan, primary screen (AID 1106); settings: higher = more signal;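 further: score merges emission near 667 nm with signal to noise over three replicate slides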
[10] = test system: Inhibin beta A chain (activin A); experiment: small molecules binding activin A – biochemical, small-molecule microarray, 635 nm fluorescence scan, primary screen (AID 1107); settings: INHBA, higher = more signal;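 further: mouse activin A protein probed at 4.33 µg/mL on printed slides; score merges bound-protein fluorescence near 667 nm with spot signal-to-noise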
[11] = test system: Human papillomavirus type 1a protein E7 (residues 44-93); experiment: small molecules binding HPV E7 44-93 – biochemical, small-molecule microarray, residues 44-93, 635 nm fluorescence, primary screen (AID 1108); settings: fluorescence 635 nm, higher = more signal;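 further: E7 fragment applied at 1 µg/mL in TBST for 1 h at 4 C; score combines spot fluorescence with its signal to noise ratio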
[12] = hepatitis C replication reporter changes, two-sided – Huh7 cells, luciferase reporter, HCV replication inhibitor project, primary screen (AID 1109); settings: Huh7 HCV replicon luciferase reporter, 48 h; higher = more signal;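 further: huh7 hepatoma cells harbouring a luciferase neomycin HCV replicon reporter; luciferase luminescence as measure of HCV replicon replication; test concentration not given here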
[13] = molecular target: Left-right determination factor 2 (Homo sapiens) (UniProt O00292); experiment: small molecules binding LEFTY2 protein – biochemical, small-molecule microarray, 635 nm fluorescence scan, primary screen (AID 1110); settings: higher = more signal
[14] = molecular target: Calmodulin-1 (Homo sapiens) (UniProt P0DP23); experiment: small molecules binding calmodulin-1 with EGTA – biochemical, small-molecule microarray, Cy5-labelled CALM1, profiling panel (AID 1111); settings: Cy5-CALM1 binding fluorescence, higher = more signal;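 further: labelled calmodulin applied in Tris saline Tween buffer holding calcium plus EGTA and DTT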
[15] = molecular target: Calmodulin-1 (Homo sapiens) (UniProt P0DP23); experiment: small molecules binding Ca-loaded calmodulin-1 – biochemical, small-molecule microarray, Cy5-labelled CALM1, plus calcium, artefact control for SMM control-protein annotation, profiling panel (AID 1112); settings: Cy5-CALM1 binding fluorescence, higher = more signal;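 further: score merges spot fluorescence with signal to noise from triplicate slides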
[16] = probe aWnt5a binding to arrayed compounds – biochemical, biotinylated probe, 635/667 nm fluorescence, primary screen (AID 1113); settings: small-molecule microarray, higher = more signal;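 further: score merges 667 nm fluorescence intensity with signal-to-noise per printed feature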
[17] = probe aShh binding to arrayed compounds – biochemical, biotinylated probe, 635/667 nm fluorescence, primary screen (AID 1114); settings: small-molecule microarray, higher = more signal;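 further: probe is biotin-labelled aShh protein from a stem cell growth factor screen; measures binding of labelled protein to compounds printed on the slide; score merges feature fluorescence at 667 nm with signal-to-noise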
[18] = probe aNog binding to arrayed compounds – biochemical, biotinylated probe, 635/667 nm fluorescence, primary screen (AID 1115); settings: small-molecule microarray, higher = more signal;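 further: probe is biotinylated aNog protein used at 0.15 µg/mL for 1 h at 4 C; z-score combines 667 nm fluorescence of each spot with its signal to noise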
[19] = molecular target: Torsin-1A-interacting protein 1 (Homo sapiens) (UniProt Q5JTV8); experiment: compound microarray binding of lysate hLAP1 – cell lysate, small-molecule microarray, COS7 lysate, 635/667 nm fluorescence, primary screen (AID 1116); settings: 635 nm fluorescence, higher = more signal
[20] = molecular target: Alpha-bungarotoxin (Bungarus multicinctus) (UniProt P60615); experiment: compounds binding labelled alpha-BTX control protein – biochemical, small-molecule microarray, Alexa647 label, 635/667 nm fluorescence, artefact control for SMM control protein annotation, profiling panel (AID 1117); settings: alpha-BTX-A647 binding fluorescence, higher = more signal
Sequence of Alpha-bungarotoxin (Bungarus multicinctus) (P60615 whole entry, looked up): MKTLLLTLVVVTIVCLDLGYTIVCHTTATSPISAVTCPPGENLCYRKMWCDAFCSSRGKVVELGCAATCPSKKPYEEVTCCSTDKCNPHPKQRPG

Sequence of Torsin-1A-interacting protein 1 (Homo sapiens) (Q5JTV8 whole entry, looked up): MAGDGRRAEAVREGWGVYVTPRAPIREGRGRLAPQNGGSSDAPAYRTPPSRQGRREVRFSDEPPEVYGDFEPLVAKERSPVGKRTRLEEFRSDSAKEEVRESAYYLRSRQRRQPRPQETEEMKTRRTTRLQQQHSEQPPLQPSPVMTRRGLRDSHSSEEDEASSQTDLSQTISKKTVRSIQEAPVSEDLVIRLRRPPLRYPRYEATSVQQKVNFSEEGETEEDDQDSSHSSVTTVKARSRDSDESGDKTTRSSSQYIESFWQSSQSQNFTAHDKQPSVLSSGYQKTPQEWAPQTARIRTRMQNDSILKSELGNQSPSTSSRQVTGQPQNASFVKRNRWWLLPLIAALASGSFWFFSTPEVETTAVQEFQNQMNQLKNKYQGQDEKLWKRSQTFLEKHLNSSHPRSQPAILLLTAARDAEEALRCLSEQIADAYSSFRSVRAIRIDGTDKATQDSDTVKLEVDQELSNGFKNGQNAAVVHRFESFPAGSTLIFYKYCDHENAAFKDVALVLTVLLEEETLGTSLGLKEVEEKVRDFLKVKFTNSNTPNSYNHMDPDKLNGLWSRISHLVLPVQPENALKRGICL
Sequence of Dickkopf-related protein 1 (Homo sapiens) (O94907 whole entry, looked up): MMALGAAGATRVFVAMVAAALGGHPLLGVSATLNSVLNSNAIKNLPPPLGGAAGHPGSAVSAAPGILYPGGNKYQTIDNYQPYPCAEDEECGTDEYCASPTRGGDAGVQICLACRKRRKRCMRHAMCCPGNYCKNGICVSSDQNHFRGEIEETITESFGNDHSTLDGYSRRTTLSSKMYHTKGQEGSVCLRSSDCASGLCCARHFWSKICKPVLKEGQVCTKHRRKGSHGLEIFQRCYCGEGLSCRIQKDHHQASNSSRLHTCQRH
Sequence of Fibroblast growth factor 10 (Homo sapiens) (O15520 whole entry, looked up): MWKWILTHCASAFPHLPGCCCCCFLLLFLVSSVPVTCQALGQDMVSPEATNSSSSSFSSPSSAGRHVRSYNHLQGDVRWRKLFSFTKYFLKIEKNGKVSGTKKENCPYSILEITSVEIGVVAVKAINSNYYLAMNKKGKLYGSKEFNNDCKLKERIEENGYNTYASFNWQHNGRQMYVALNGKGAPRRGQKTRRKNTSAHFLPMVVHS
Sequence of Follistatin-related protein 3 (Homo sapiens) (O95633 whole entry, looked up): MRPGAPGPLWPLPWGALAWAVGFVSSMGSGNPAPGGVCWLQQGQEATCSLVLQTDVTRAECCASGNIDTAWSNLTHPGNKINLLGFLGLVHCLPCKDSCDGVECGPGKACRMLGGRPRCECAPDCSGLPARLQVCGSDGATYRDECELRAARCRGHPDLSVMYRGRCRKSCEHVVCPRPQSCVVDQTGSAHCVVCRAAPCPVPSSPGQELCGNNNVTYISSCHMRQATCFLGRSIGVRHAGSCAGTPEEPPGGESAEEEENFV
Sequence of Epidermal growth factor receptor (Homo sapiens) (P00533 whole entry, looked up): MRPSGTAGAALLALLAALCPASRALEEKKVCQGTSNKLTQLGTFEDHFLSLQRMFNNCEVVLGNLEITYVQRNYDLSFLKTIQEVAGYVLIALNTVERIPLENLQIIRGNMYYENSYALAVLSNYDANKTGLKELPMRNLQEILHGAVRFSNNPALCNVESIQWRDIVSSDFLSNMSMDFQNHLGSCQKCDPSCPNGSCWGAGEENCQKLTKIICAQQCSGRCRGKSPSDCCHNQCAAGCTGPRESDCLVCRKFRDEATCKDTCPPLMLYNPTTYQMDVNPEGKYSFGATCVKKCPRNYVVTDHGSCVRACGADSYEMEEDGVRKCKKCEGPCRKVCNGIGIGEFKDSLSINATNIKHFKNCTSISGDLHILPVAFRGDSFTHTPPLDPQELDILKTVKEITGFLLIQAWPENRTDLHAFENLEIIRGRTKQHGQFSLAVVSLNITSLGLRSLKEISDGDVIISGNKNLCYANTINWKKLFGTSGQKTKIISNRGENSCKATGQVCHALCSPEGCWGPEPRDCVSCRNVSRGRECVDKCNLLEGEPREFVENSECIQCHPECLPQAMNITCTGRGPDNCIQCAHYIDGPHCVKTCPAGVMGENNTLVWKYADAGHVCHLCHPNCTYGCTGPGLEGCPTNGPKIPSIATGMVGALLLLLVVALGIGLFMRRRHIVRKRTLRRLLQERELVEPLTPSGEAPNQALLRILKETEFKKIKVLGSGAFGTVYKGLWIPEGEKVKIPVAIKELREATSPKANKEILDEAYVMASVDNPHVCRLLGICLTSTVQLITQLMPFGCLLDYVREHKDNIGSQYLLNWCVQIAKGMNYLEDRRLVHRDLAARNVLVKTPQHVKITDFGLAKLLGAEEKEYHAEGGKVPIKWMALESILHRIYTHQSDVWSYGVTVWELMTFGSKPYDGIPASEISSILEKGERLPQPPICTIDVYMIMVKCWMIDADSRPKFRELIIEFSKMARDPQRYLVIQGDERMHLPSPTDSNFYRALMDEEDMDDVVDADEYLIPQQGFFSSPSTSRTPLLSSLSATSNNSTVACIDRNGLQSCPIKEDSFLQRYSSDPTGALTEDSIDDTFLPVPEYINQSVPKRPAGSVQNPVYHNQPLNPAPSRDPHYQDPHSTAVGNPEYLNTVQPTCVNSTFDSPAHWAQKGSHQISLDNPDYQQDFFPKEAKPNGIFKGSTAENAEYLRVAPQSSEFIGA
Sequence of Left-right determination factor 2 (Homo sapiens) (O00292 whole entry, looked up): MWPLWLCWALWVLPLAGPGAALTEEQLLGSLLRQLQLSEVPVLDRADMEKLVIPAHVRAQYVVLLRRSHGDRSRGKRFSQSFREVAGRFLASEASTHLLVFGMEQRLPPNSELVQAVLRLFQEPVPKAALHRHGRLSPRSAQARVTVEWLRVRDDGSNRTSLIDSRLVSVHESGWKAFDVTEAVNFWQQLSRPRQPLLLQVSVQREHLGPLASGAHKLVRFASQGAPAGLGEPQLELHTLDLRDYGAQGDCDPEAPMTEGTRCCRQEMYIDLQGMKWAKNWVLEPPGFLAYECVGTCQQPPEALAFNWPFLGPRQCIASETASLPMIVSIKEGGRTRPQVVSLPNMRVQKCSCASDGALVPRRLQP

| SMILES | composite z-score [1] | composite z-score [2] | composite z-score [3] | z-score [4] | composite z-score [5] | composite z-score [6] | composite z-score [7] | composite z-score [8] | composite z-score [9] | composite z-score [10] | composite z-score [11] | z-score [12] | composite z-score [13] | composite z-score [14] | composite z-score [15] | composite z-score [16] | composite z-score [17] | composite z-score [18] | composite z-score [19] | composite z-score [20] |
| --- | --- | --- | --- | --- | --- | --- | --- | --- | --- | --- | --- | --- | --- | --- | --- | --- | --- | --- | --- | --- |
| C=CCC(OC(C)=O)[C@@H]1[C@@H](N(Cc2cc3ccccc3o2)C(=O)Cc2ccc(OC)cc2)c2cc(OCCCO)ccc2N1C(=O)c1ccc2ccccc2n1 (stereo not given in full) | 0.0682 | 0.0671 | 0.393 | -0.536 (inactive) | 0.116 | 0.0115 | 0.357 | 0.367 | 0.0467 | 1.42 | -0.329 | -0.814 | 0.0809 | -0.154 | -0.292 | 0.0573 | -0.0362 | -0.0381 | 0.461 | 1.08 |
| C[C@@H]1NC(=O)C([C@@H](C)OCc2ccccc2)NC(=O)[C@@]23C(=O)N[C@@H](Cc4ccccc4)C2[C@H](C)[C@@]2(C)O[C@H]2C3/C=C/C/C=C\CNC1=O (stereo not given in full) | 1.58 | -0.76 | -0.751 | 0.531 (inactive) | 0.224 | -0.297 | -0.506 | 0.11 | 0.382 | 1.44 | -0.663 | -0.914 | -0.238 | -1.17 | -1.85 | -0.172 | 0.299 | -0.423 | -0.215 | -0.0334 |
| COc1ccc(C#Cc2ccc3c(c2)[C@]2(C(=O)N3)[C@H](C(=O)O)[C@H]3C(=O)O[C@H](c4ccccc4)[C@H](c4ccccc4)N3[C@@H]2c2ccccc2OCCO)cc1 | 1.54 | -0.161 | -0.126 | -2.14 (inactive) | 1.16 | 1.31 | 0.481 | 0.509 | 0.301 | -0.658 | 0.263 | -2.19 | 0.694 | 1.04 | 0.604 | -0.235 | 0.0777 | 0.279 | 0.835 | 2.21 |
| CC[C@@H]1C=C(C(=O)O)[C@H](c2ccc(OC)cc2)N1S(=O)(=O)c1ccc(C)cc1 | 1.05 | -0.0814 | 0.118 | 0.603 (inactive) | -0.0657 | -1.06 | -0.675 | 0.0479 | -0.188 | 0.615 | -0.875 | -0.619 | -0.495 | 0.15 | 0.0583 | -0.154 | -0.221 | -0.209 | 0.076 | 0.0708 |
| COc1ccc([Si](C)(C)[C@H]2[C@H](CCO)O[C@@]3(C(=O)N(Cc4ccc(NC(=O)[C@H](C)O)cc4)c4ccccc43)[C@@H]2C)cc1 | 0.931 | 0.162 | 0.193 | -2.32 (inactive) | 1.14 | 1.07 | 0.161 | 0.0961 | 0.156 | 0.531 | 1.42 | -5.22 | 0.378 | 1.19 | 0.0314 | -0.105 | 0.318 | 0.686 | 0.989 | 1.24 |
| CCOC(=O)C[C@H]1[C@H](OC(=O)c2ccccc2-c2ccccc2)[C@@H](NC(=O)C2CCCCC2)c2cc(OCCCO)ccc2N1C(=O)c1ccc2ccccc2n1 | 0.486 | -0.0483 | -0.334 | 0.0681 (inactive) | 0.679 | 0.452 | 0.27 | 0.845 | 0.483 | -0.286 | 1.31 | -1.71 | 0.358 | 0.236 | -0.24 | -0.0087 | 0.0611 | 0.0707 | -0.0006 | 0.026 |
| O=C1OCCC=C[C@H]2OC34C=CCN(c5ccc6ccccc6c5)C(=O)[C@H]3N(CCO)C(=O)[C@@H]4C12 (stereo not given in full) | 1.89 | -0.886 | -0.465 | -0.502 (inactive) | -0.0326 | -0.327 | -0.405 | -0.114 | -0.951 | -0.666 | -0.988 | -0.07 | -0.277 | -0.237 | -0.419 | -0.219 | -0.383 | -0.453 | 0.468 | 0.0797 |
| CN(C)c1ccc(C(O)C2C=CC3C(=O)N(Cc4ccccc4)C(=O)C3N2n2cnnc2)cc1 (stereo not given) | 0.491 | -0.393 | 0.562 | -0.394 (inactive) | 0.13 | -0.56 | 0.268 | -0.0523 | 0.114 | 1.28 | -1.17 | -0.32 | 0.205 | -0.207 | -0.363 | -0.0037 | 0.108 | -0.0086 | 0.304 | 0.255 |
| CCCCC(=C=CC[C@H](O)c1ccc(CO)o1)CCO | 1.17 | -0.0027 | -0.485 | 0.263 (inactive) | 0.738 | 0.514 | -0.0244 | 0.484 | -0.0878 | 0.839 | 0.906 | -0.401 | 0.346 | 0.155 | -0.363 | -0.124 | 0.137 | 0.2 | 0.906 | 0.221 |
| CCCCCCc1nc(-c2ccc(-c3ccc(Cl)c(Cl)c3)o2)cc2c1[Si](C(C)C)(C(C)C)OC2 | -0.143 | -0.269 | 0.207 | -2.26 (inactive) | -1.31 | -1.22 | -1.01 | -0.816 | -0.793 | 0.522 | -0.474 | -0.967 | -0.924 | -0.444 | 0.742 | -0.174 | -0.372 | -0.278 | -0.875 | -0.782 |
| O=C1c2ccccc2[C@@]2(Cc3ccccc3N(Cc3ccccc3)C2=O)[C@H](c2ccc(CO)cc2)N1Cc1ccccc1Cl | -0.493 | -0.0131 | 0.28 | -1.06 (inactive) | -0.377 | -1.35 | -0.804 | -0.277 | -0.666 | 0.54 | -0.728 | 0.0868 | -0.44 | -0.223 | 0.306 | -0.202 | -0.412 | 0.105 | -0.881 | -0.0792 |

Reference: PubChem BioAssay
